Inconclusive results are not listed. The source made the active and inactive calls.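 The calls were made as follows, unless noted: active = Her2 level under about 52% in both replicate screens, with viability over 70% of control (limit read from the data); inconclusive = Her2 under the limit in one screen only, or viability under 70%; inactive = Her2 level above the set limit.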
Legend:
[1] = Her2 expression decrease, cell viability multiplex – SKBR3 breast tumor cells, AlphaScreen, ATP viability, primary screen (AID 461); settings: SKBR3 Her2 protein level, 18-24 h, measured here: SKBR3 viability, ATP luminescence, at 10 µM;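 as to Her2 level: lower value means less Her2 protein in the cells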;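 as to viability: percent of carrier control wells set as 100% viability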
[2] = molecular target: Receptor tyrosine-protein kinase erbB-2 (Homo sapiens) (UniProt P04626); assay: as above; settings: 18-24 h, at 10 µM, stronger effect = lower value
Chain of Receptor tyrosine-protein kinase erbB-2 (Homo sapiens) (P04626 whole entry, looked up): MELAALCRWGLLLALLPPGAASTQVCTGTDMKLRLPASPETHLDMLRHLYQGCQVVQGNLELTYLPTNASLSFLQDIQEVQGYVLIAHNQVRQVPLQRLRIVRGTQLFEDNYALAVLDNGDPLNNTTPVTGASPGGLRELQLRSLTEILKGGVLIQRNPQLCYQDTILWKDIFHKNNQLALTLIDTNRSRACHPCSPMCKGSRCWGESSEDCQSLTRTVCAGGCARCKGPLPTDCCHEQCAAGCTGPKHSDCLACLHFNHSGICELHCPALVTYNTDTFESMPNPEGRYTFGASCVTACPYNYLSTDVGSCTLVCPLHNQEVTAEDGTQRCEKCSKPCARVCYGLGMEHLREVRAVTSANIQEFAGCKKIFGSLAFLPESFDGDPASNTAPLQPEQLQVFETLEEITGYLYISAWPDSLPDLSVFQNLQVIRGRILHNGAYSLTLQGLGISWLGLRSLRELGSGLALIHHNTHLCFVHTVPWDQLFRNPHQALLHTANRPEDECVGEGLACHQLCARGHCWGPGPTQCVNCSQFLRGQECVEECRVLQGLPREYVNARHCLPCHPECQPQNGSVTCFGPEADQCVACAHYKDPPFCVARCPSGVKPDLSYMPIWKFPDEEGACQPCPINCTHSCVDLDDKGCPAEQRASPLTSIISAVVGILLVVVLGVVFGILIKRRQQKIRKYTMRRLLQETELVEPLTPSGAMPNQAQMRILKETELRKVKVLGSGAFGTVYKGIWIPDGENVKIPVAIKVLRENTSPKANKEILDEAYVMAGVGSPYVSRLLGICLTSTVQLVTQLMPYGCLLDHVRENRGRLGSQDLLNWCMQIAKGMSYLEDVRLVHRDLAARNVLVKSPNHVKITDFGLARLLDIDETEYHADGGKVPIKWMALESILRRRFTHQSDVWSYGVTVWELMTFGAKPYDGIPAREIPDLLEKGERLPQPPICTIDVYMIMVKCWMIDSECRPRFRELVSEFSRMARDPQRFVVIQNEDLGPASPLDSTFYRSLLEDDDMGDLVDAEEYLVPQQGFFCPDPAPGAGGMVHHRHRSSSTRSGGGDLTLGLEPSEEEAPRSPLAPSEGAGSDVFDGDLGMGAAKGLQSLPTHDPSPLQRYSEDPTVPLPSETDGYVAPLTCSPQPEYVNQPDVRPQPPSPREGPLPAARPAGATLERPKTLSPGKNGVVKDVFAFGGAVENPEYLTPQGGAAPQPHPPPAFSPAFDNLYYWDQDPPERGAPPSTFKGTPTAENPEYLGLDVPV

[3] = reduced viability of SK-BR-3 breast cancer cells – cell-based, 24 h, human, pilot screen (AID 572;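 active = viability at or below 10% of carrier control in both of two separate runs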;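 also: compound exposure lasted between 18 and 24 h rather than exactly 24 h; 100% = carrier-treated control wells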); settings: SK-BR-3 viability, CellTiter-Glo luminescence, at 10 µM, stronger effect = lower value
[4] = HUVEC growth inhibition – cell-based, human, primary screen (AID 575;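 active = viability at or below 30% in both replicate assays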;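 also: 100% = median of untreated cell wells with 0.1% DMSO on each plate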); settings: HUVEC proliferation, CellTiter-Glo luminescence, 72 h; at 10 µM; stronger effect = lower value
[5] = H69AR cell proliferation blockers – human, duplicate replicates, primary screen (AID 580;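 active = viability at or under a set limit in both replicates, limit being median viability minus 3 SD, cut at about 48% in these data, passing the limit was not always enough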;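 also: 100% = mean luminescence of untreated wells and 0% = no signal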); settings: H69AR lung tumor cells viability, ATP luminescence, 72 h; at 10 µM; stronger effect = lower value
[6] = MRP1 drug-resistance reversers in H69AR cells – cell-based, doxorubicin co-treatment, pilot screen (AID 601;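 active = viability loss from added drug above about 55%, and viability with drug at most 40%, in both replicates, limit read from the data, passing the limit was not always enough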); settings: CellTiter-Glo, 72 h, at 10 µM; for differential viability (reversal): stronger effect = higher value
[7] = yeast transport mutant growth inhibition pilot in 384-well plates, post-Golgi transport modulator project (AID 636; in the data active = inhibition above about 31%); settings: absorbance 615 nm, about 18 h, stronger effect = higher value
[8] = growth suppression of yeast trafficking mutant, preliminary HTS, modulators of trafficking downstream of Golgi apparatus project, 1536-format plate, OD 615 nm (AID 637; in the data active = inhibition above about 30%); settings: yeast transport mutant growth, absorbance 615 nm, 18 h; stronger effect = higher value
[9] = S. cerevisiae growth inhibition in permissive medium (OD615), pilot counter-assay for S. cerevisiae lifespan shortening project, permissive growth control (AID 705;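 active = growth inhibition above 25% in both replicates, a cutoff set 3 SD above the mean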); settings: OD615, 24 h, at 10 µM, stronger effect = higher value
[10] = S. cerevisiae growth inhibition in restrictive medium, OD615, pilot screen, restrictive growth control, yeast lifespan reduction project (AID 706;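 active = growth inhibition above a set limit, 3 SD over mean compound inhibition, in both replicates, cut at about 43% in these data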;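 also: modified DeaD lifespan yeast strain shifted to restrictive glucose medium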); settings: OD615, 48 h, at 10 µM, stronger effect = higher value
[11] = doxorubicin toxicity protection in MRP-1 cells – H69AR cells, CellTiter-Glo, duplicate, MRP-1 activator project, pilot screen (AID 807;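 active = viability increase at or above a cutoff of the median across tested compounds plus 3 SD, cut at about 8.5% in these data, passing the limit was not always enough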;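 also: compound pretreatment 18-22 h then 72 h combined with doxorubicin; 0% = doxorubicin alone and 100% = vehicle without doxorubicin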); settings: H69AR viability with doxorubicin, CellTiter-Glo luminescence; at 10 µM; stronger effect = higher value
[12] = viability of HCT116 without oncogenic beta-catenin – human colon tumor cells, pilot screen (AID 823;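 active = cell viability at or below a set limit in both duplicate runs, the limit being the all-compound median minus 4 SD, cut at about 23% in these data, passing the limit was not always enough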;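 also: 0% = wells killed by 20 µM Hyamine and 100% = untreated DMSO cell wells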); settings: HCT116 beta-catenin knockout viability, CellTiter-Glo, 60 h; at 10 µM; stronger effect = lower value
[13] = viability of PTEN-null HCT116 cells – cell-based, HCT116 clonal line, CellTiter-Glo, pilot screen (AID 824;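 active = viability at or below 27.92% in each of two runs, the all-compound median minus 4 SD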;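 also: 0% = 20 µM Hyamine control and 100% = vehicle cell control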); settings: HCT116 PTEN-deleted viability, 60 h, at 10 µM, stronger effect = lower value
[14] = RAM pathway blockade in budding yeast – dse1pr::URA3 reporter, 5-FOA selection, pilot screen (AID 869;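 active = inhibition over a set limit, the all-compound mean plus 3 SD, in both replicate runs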;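 also: 0% = DMSO wells with no growth and 100% = 10 µM 1-NA-PP1 with full growth; RAM network block rescues cells from 5-FOA so hits raise OD615 growth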); settings: S. cerevisiae dse1pr::URA3 5-FOA growth, OD615, 2 d; at 10 µM; stronger effect = higher value; strain carries analog-sensitive mutant Cbk1 kinase
[15] = RAM signaling pathway blockade in yeast – S. cerevisiae, Pdr1DBD-CYC8 efflux-inhibited sensitized strain, primary screen (AID 1298;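 active = RAM network inhibition above 8.4% in each of two replicates, 3 SD over the compound average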;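 also: 0% = DMSO untreated cells without growth and 100% = 10 µM 1-NA-PP1 full growth; higher means more yeast growth rescued from 5-FOA killing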); settings: S. cerevisiae cbk1-as DSE1-URA3 strain, 5-FOA growth OD615, 2 d; at 50 µM; stronger effect = higher value
[16] = H69AR cells + 2 uM doxorubicin, measured here: viability with 2 uM doxorubicin, stronger effect = lower value
[17] = H69AR cells, compound alone cytotoxicity

COc1ccccc1N1C(=O)CCC1(C#N)c1ccccc1 (stereo not given)
117%: viability [6, 17]
inactive: Her2 level [2] 102% | viability [3] 97% | viability [4] 104% | viability [5] 117% | differential viability (reversal) ([6]; H69AR cells + 2 uM doxorubicin) 20.5% | inhibition [7] 0.68% | inhibition [8] -3.49% | growth inhibition [9] -7.28% | growth inhibition [10] 0.615% | viability increase [11] -1.56% | viability [12] 108% | viability [13] 99.7% | inhibition [14] 1.52% | RAM network inhibition [15] 2.81%
97%: viability [1]
96.9%: viability [6, 16]

COc1cccc(C2C(C(N)=O)=C(C)Nc3nc(-c4ccccc4Cl)nn32)c1 (stereo not given)
79.5%: viability [1]
92.1%: viability [6, 17]
inactive: Her2 level [2] 92.5% | viability [3] 79.5% | viability [4] 69.3% | viability [5] 92.1% | differential viability (reversal) ([6]; H69AR cells + 2 uM doxorubicin) 15.7% | inhibition [7] -5.33% | inhibition [8] -2.83% | growth inhibition [9] -0.045% | growth inhibition [10] -2.87% | viability increase [11] -2.66% | viability [12] 67.2% | viability [13] 72.2% | inhibition [14] -0.135% | RAM network inhibition [15] 2.34%
76.4%: viability [6, 16]

O=C(Cn1cc2c(n1)CCCC2)NCCc1ccccc1
111%: viability [6, 16]
inactive: Her2 level [2] 100% | viability [3] 105% | viability [4] 103% | viability [5] 88.4% | differential viability (reversal) ([6]; H69AR cells + 2 uM doxorubicin) -22.7% | inhibition [7] -1.6% | inhibition [8] -4.33% | growth inhibition [9] -2.47% | growth inhibition [10] -9.12% | viability increase [11] -0.17% | viability [12] 106% | viability [13] 95.3% | inhibition [14] 1.38% | RAM network inhibition [15] 1.42%
88.4%: viability [6, 17]
105%: viability [1]

COc1cccc(-n2c(SCC(=O)Nc3cc(C)on3)nc3c([nH]c4ccccc43)c2=O)c1
82.6%: viability [6, 16]
66.4%: viability [6, 17]
inactive: Her2 level [2] 90.5% | viability [3] 76% | viability [4] 61.5% | viability [5] 66.4% | differential viability (reversal) ([6]; H69AR cells + 2 uM doxorubicin) -16.2% | inhibition [7] -4.53% | inhibition [8] -0.67% | growth inhibition [9] -3.05% | growth inhibition [10] -0.53% | viability increase [11] -4.78% | viability [12] 82% | viability [13] 73.8% | inhibition [14] 2.33% | RAM network inhibition [15] 1.62%
76%: viability [1]

CCCCN(CC)CCCNC(=O)c1cc2c(=O)n(C)c3ccccc3c2n1C
70.1%: viability [6, 17]
inactive: Her2 level [2] 77% | viability [3] 76% | viability [4] 67.5% | viability [5] 70.1% | differential viability (reversal) ([6]; H69AR cells + 2 uM doxorubicin) -0.115% | inhibition [7] -2.05% | inhibition [8] -2% | growth inhibition [9] -8.88% | growth inhibition [10] -1.18% | viability increase [11] -7.73% | viability [12] 55.8% | viability [13] 54.6% | inhibition [14] -0.01% | RAM network inhibition [15] 1.02%
70.2%: viability [6, 16]
76%: viability [1]

CCOC(=O)N1CCN(C(c2ccc(Cl)cc2)c2sc3nc(C)nn3c2O)CC1 (stereo not given)
103%: viability [6, 16]
94%: viability [1]
inactive: Her2 level [2] 89% | viability [3] 94% | viability [4] 87.7% | viability [5] 94.7% | differential viability (reversal) ([6]; H69AR cells + 2 uM doxorubicin) -8.7% | inhibition [7] -4.67% | inhibition [8] 0.33% | growth inhibition [9] 1.38% | growth inhibition [10] 1.06% | viability increase [11] 0.03% | viability [12] 98.4% | viability [13] 106% | inhibition [14] 0.72% | RAM network inhibition [15] 6.22%
94.7%: viability [6, 17]

COc1ccc(NS(=O)(=O)c2coc(C(N)=O)c2)cc1Cl
101%: viability [1]
inactive: Her2 level [2] 110% | viability [3] 101% | viability [4] 119% | viability [5] 99.1% | differential viability (reversal) ([6]; H69AR cells + 2 uM doxorubicin) -8.07% | inhibition [7] 0% | inhibition [8] 11% | growth inhibition [9] -21.1% | growth inhibition [10] -10.9% | viability increase [11] -0.71% | viability [12] 108% | viability [13] 102% | inhibition [14] 1.92% | RAM network inhibition [15] 1.58%
107%: viability [6, 16]
99.1%: viability [6, 17]

CC(C)(C)SCCNC(=O)CSc1ccccc1
inactive: Her2 level [2] 80% | viability [3] 102% | viability [4] 93.3% | viability [5] 101% | differential viability (reversal) ([6]; H69AR cells + 2 uM doxorubicin) 9.85% | inhibition [7] -6.22% | inhibition [8] 1.9% | growth inhibition [9] -0.57% | growth inhibition [10] 9.05% | viability increase [11] -0.61% | viability [12] 107% | viability [13] 98.3% | inhibition [14] 0.055% | RAM network inhibition [15] 4.54%
102%: viability [1]
101%: viability [6, 17]
91%: viability [6, 16]

CCCCOC(=O)Cn1c(=O)oc2ccc(C)cc21
102%: viability [1]
87.4%: viability [6, 16]
inactive: Her2 level [2] 126% | viability [3] 102% | viability [4] 86% | viability [5] 93.4% | differential viability (reversal) ([6]; H69AR cells + 2 uM doxorubicin) 5.94% | inhibition [7] -3.2% | inhibition [8] 2.67% | growth inhibition [9] -17.9% | growth inhibition [10] -25.1% | viability increase [11] -0.28% | viability [12] 89.6% | viability [13] 98.1% | inhibition [14] -0.58% | RAM network inhibition [15] 0.27%
93.4%: viability [6, 17]

CCCc1cc(C(=O)Nc2ccc(C(C)=O)cc2)no1
99.5%: viability [6, 17]
inactive: Her2 level [2] 91% | viability [3] 80.5% | viability [4] 77.7% | viability [5] 99.5% | differential viability (reversal) ([6]; H69AR cells + 2 uM doxorubicin) 5.59% | inhibition [7] 1.92% | inhibition [8] -1% | growth inhibition [9] -0.51% | growth inhibition [10] -1.09% | viability increase [11] -0.27% | viability [12] 98.5% | viability [13] 104% | inhibition [14] 2.74% | RAM network inhibition [15] 6.52%
80.5%: viability [1]
93.9%: viability [6, 16]

Source: PubChem BioAssay
